PubChem BioAssay (NCI)
This is part of a sample that, as a whole, favours compounds with a hit. Of some 83,000 tested, about 20% had one in any assay.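 Single-concentration screen, 48 h exposure, 96-well plates. Endpoint: percent growth. Below 10 = active.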 Unmarked numbers belong to inactive results. Activity calls are given as the source filed them.

Experiments:
Experiment in all cases: NCI-60 one-dose screen, 48 h (100 = growth as untreated, 0 = no growth, -100 = all killed)
[1] = system: NCI-H23 lung; details: 10 µM unless noted
[2] = system: NCI-H322M lung; details: 10 µM unless noted
[3] = system: HOP-62 NSCLC; details: 10 µM unless noted
[4] = system: A549/ATCC NSCLC; details: 10 µM unless noted
[5] = system: 786-0 renal; details: 10 µM unless noted
[6] = system: COLO 205 colon; details: 10 µM unless noted
[7] = system: NCI-H460 lung; details: 10 µM unless noted
[8] = system: HOP-92 NSCLC; details: 10 µM unless noted
[9] = system: NCI-H522 lung; details: 10 µM
[10] = system: NCI-H226 lung; details: 10 µM

Compound	growth [1]	growth [2]	growth [3]	growth [4]	growth [5]	growth [6]	growth [7]	growth [8]	growth [9]	growth [10]
Oc1cccc(Nc2nc(-c3ccccn3)cs2)c1	107%	94.6%	98%	94.8%	102%	103%				
Cc1nc2ccc(Cl)cc2n1C	107%	108%		103%	101%		109%	105%	90.2%	
C[C@H]1C(=O)C23CCC1C[C@@]21O[C@@H]2C(C)(C)C=CC(=O)C23COC1=O		105%	101%	83.9%	109%	105%	101%	114%	93.2%	94.2%
C=C[C@H]1C[C@@H]2C[C@@H]3[C@H]4C/C=C\C(=O)NCCCC5NC(=O)C(=C(O)/C=C/[C@@H]4CC(=O)[C@H]3[C@@H]2[C@H]1C)C5=O (stereo not given in full)	-8.31% (active)		-82.3% (active)	-91% (active)		-82.9% (active)	-69.4% (active)	-85.7% (active)	46.4%	
COc1ccc2nc(-n3nc(C)cc3C)c(-n3nc(C)cc3C)nc2c1	97.1%		105%	115%	105%	113%	108%	115%	100%	
Cc1cc(O)cc2c1[C@H]1CC[C@]3(C)[C@@H](O)CC[C@H]3[C@@H]1C=C2	90.5%		74.5%	86.9%	99.5%	108%	104%	105%	43.2%	
O=C(CCc1nnc2sc(/C=C\c3ccccc3)nn12)c1nc2ccccc2[nH]1	73.4%		75.8%	97.5%	89.7%	90.7%	96.7%	52.9%	95.1%	
COc1ccc(NC(=O)c2ccc3c(c2)nc(-c2ccc(Cl)cc2)n3-c2cc(C(C)(C)C)[nH]n2)cc1		85.5%	106%	79.7%	87.6%		101%	59.3%	73.7%	91.5%
Cn1c(=O)c2c(-c3ccccc3F)n(-c3ccc4c(c3)OCO4)cc2n(C)c1=O	95.2%		102%	99.8%	102%	106%	99.4%		91.5%	
Cc1nc(NC(=O)COc2cccc(/C=C3\COc4ccccc4C3=O)c2)sc1C		58.6%	71.9%	30.1%	72.1%	16.6%	9.93% (active)	-20.3% (active)	-49.6% (active)	83.2%
COc1cc(/C=C/C(=O)C2=C(/C=C/c3ccc(O)c(OC)c3)NC(=O)NC2c2ccc(O)c(OC)c2)ccc1O (stereo not given)		102%	123%	78.9%	100%		89.1%	88.9%		91.8%
O=C(Nc1ccccc1O)c1ccc(NS(=O)(=O)c2cccc3cccnc23)cc1		48.3%	38.3%	51.1%	71.9%	47.8%	40.2%		37.7%	50.3%
OC[C@@H](O)[C@@H](O)CO		105%	126%	104%	104%	111%	107%	101%		98.6%
CN1CCc2c(Sc3ccc(C(=O)NO)cc3)c3ccccc3n2C1		67.8%	66.8%	52.1%	75.3%		40.3%	52.6%		62.1%
COc1ccc(-c2nn(-c3ccc(NC(=O)c4ccc(Cl)c(Cl)c4)cc3)cc2-c2ccncc2)cc1Cl		69.1%	6.02% (active)	42.7%	-33% (active)	-27.2% (active)	20.6%	37.1%	54.3%	75.8%
C[C@@H](Oc1cc(-c2cnn(C3CC4(CNC4)C3)c2)cnc1N)c1c(Cl)ccc(F)c1Cl		72.1%	49.9%	19.6%	53%	5.17% (active)	15.9%	0.0528% (active)	69.1%	65.9%
